# Source: PubChem BioAssay
# DT40 TDP1 CPT: growth inhibition of DT40 Tdp1-/-;hTDP1 cells with camptothecin (screen for TDP1 inhibitors). hit rate 12% among 420,000. AID 686979. Potency, µM (series often up to 46.2 µM), inactives show at the top dose activity change, negative = growth inhibition, actives largely listed as inhibitors. chicken DT40 Tdp1-/-;hTDP1 cells + 20 nM CPT, ATP luminescence, 48 h; also: % is scaled to controls: 0 for no effect and ±100 for the full control effect; nearly all actives have a fitted effect of over 55% in size
#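 Chicken DT40 Tdp1-/- cells stably complemented with human TDP1 were seeded at 400 cells/well in medium containing 20 nM camptothecin, exposed to pin-transferred compounds, and grown at 37 °C for at least 48 hr. Viability was read as ATP luminescence.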
# ATXN2 expr inh: reduces ATXN2 reporter expression in HEK-293 cells; HEK-293 ATXN2-luciferase reporter, luminescence, 24 h; Potency, µM (top dose mostly 57 µM), for inactives: at the highest dose activity change, negative = inhibition, usual class: inhibitors; hit rate 0.72% among 360,000; AID 1745845; also: % is scaled to controls: 0 for no effect and ±100 for the full control effect; nearly all actives have a fitted effect of over 55% in size
#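 qHTS (up to 57 uM final) was run with 24 h compound exposure of reporter cells at 37 °C. Each well was multiplexed: SteadyGlo luminescence measured ATXN2-luciferase expression after a fluorogenic Gly-Phe-AFC viability readout (25 uM final).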
# TDP1 cell noCPT: qHTS for Inhibitors of human tyrosyl-DNA phosphodiesterase 1 (TDP1): qHTS in cells in absence of CPT. DT40 Tdp1-/- hTDP1 cells, no CPT, ATP luminescence, 48 h. Potency, µM (top dose mostly 46.2 µM), for the others: top-dose activity change, negative = growth inhibition, actives largely listed as inhibitors. hit rate 15% among 420,000. AID 686978, 2013; also: % is scaled to controls: 0 for no effect and ±100 for the full control effect; nearly all actives have a fitted effect of over 55% in size
#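 DT40 Tdp1-/-;hTDP1 cells, no CPT (DMSO vehicle only), 400 cells/well; compounds pin-transferred; ≥48 hr, 37 °C; CellTiter-Glo 30 min RT dark, luminescence read.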
# TGFb inhibitor: inhibitors of TGF-b signaling | HepG2 CAGA-GFP TGF-b/SMAD3 reporter, GFP fluorescence, 18 h; TGF-beta stimulated, 500 pg/mL final | Potency, µM (highest dose often 46.1 µM), for inactives: top-dose activity, negative = inhibition, most hits filed as inhibitors | hit rate 1.2% among 410,000; also: % is scaled to controls: 0 for no effect and ±100 for the full control effect; nearly all actives have a fitted effect of over 65% in size
#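 Cell-based qHTS in HEPG2 carrying a CAGA-GFP Smad reporter; compounds added before 500 pg/mL final TGF-beta, 18 h incubation at 37 degrees C, GFP fluorescence quantified per cell by imaging cytometry.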
# ATXN viability: reduces viability in counter-screen for ATXN expression inhibitors | hit rate 0.49% among 400,000 | Potency, µM (titrated, usually from 56.7 µM), most hits filed as cytotoxic | S2 cells (HEK-293 line with an ATXN2-luciferase reporter) viability, CellTiter-Fluor protease fluorescence, 24 h | AID 651635; also: nearly all actives have a fitted effect of over 40% in size
# HepG2 tox: kills HepG2 cells in TGF-b inhibitor counter-screen; HepG2 CAGA-GFP viability, ATP luminescence, 18 h; Potency, µM (top dose mostly 46.1 µM), without a hit: at the highest dose activity change, negative = cytotoxicity, usual class: cytotoxic; hit rate 0.76% among 410,000; AID 588856
#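 HepG2 CAGA-GFP cells (1000/well, DMEM with 1% FBS) received compound, then TGF-beta at 500 pg/mL final, and were incubated 18 hours at 37 degrees C. Viability was read by CellTiter-Glo luminescence. Media-only wells were set as complete cell-killing and DMSO as no toxicity.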
# An asterisk follows results filed as active; i = inactive; ? = inconclusive; nt = no result shown; ! = not active in a repeat. An excerpt weighted towards active compounds, which were near 17% of everything screened. Calls follow the shape of the dose curve; as a rule, active = well fitted curve in the direction sought with a large enough effect; inconclusive = small, poorly fitted or top-dose-only effect, or another doubt; inactive = no such curve, though single readings can be large; an effect the other way counts as inactive or inconclusive. Potency is read from the fitted curve at half-maximal effect.
SMILES,DT40 TDP1 CPT,ATXN2 expr inh,TDP1 cell noCPT,TGFb inhibitor,ATXN viability,HepG2 tox
CCS(=O)(=O)Nc1cccc(C(=C2CCCCC2)c2cnc[nH]2)c1,?,2%,21µM*,-10%,i,-20%
CCC(c1nnnn1C(C)(C)C)N1CCC2(CC1)C(=O)NCN2c1ccccc1 (configuration not stated),-28%,-7%,?,?,?,5%
C[N+]1(CCF)[C@@H]2CC[C@H]1CC(OC(=O)C(O)(c1ccccc1)c1ccccc1)C2 (some centres not stated),11%,4%,-2%,nt,i,nt
CCOC(=O)c1ccccc1N,8%,8%,-6%,2%,i,-1%
O=C(CN1CCN(C(=O)COc2cccc(F)c2)CC1)Nc1ccc(Cl)c(C(F)(F)F)c1,21µM*,-26%,5.2µM*,-21%,i,-22%
Cc1cccc(N2C(=O)NC(=O)/C(=C\c3cccn3-c3ccc(Cl)cc3)C2=O)c1,10µM*,?,21µM*,?,?,-18%
COc1cc(-c2nc3ccc(Cl)cn3c2Nc2ccc3c(c2)OCCO3)ccc1O,?,-10%,?,?,?,-25%
C[C@@H]1O[C@@H](O[C@H]2CC[C@]3(C=O)C4CC[C@]5(C)[C@@H](C6=CC(=O)OC6)CC[C@]5(O)[C@@H]4CC[C@]3(O)C2)[C@H](O)[C@H](O)[C@H]1O (some centres not stated),0.37µM*,nt,0.33µM*,nt,nt,nt
CCCCN1C(=O)NC(=O)C2(Cc3c(nc4c(C)cccn4c3=O)N3CCc4ccccc4C32)C1=O (configuration not stated),21µM*,-17%,16µM*,-24%,i,-16%
CCOC(=O)C(C)(CC)NC(=O)CSP(=S)(OCC)OCC (configuration not stated),?,-5%,?,0%,i,1%
Cc1cccc2nc(-c3ccccc3)c(-c3ccc(CN4CCC(n5c(=O)[nH]c6ccccc65)CC4)cc3)nc12,9.2µM*,-38%,13µM*,nt,?,nt
COc1ccc(C2(c3cccc(O)c3OC)CCN(C(C)=O)CC2)cc1O,nt,1%,nt,-1%,i,8%
COc1ccc(C(CNC(=O)c2cc(S(=O)(=O)N3CCCCC3)ccc2C)N2CCCC2)cc1 (configuration not stated),?,-6%,?,0%,i,0%
CCOC(=O)C(=O)NC1CCSC1=O (configuration not stated),-6%,13%,-7%,-12%,i,-48%
COc1ccc(CN2CC=C(c3ccc(F)cc3)CC2)cc1Br,?,?,29µM*,?,?,-38%
CCN(Cc1ccc(Cl)nc1)/C(=C/[N+](=O)[O-])NC,15%,12%,-17%,nt,i,nt
O=[N+]([O-])c1cccc(CN2CC=C(c3ccc(F)cc3)CC2)c1,?,-25%,?,-20%,i,-36%
O=C(Oc1ccc([N+](=O)[O-])cc1)N1CCC(C(O)(c2ccc3c(c2)OCO3)c2ccc3c(c2)OCO3)CC1,nt,-14%,nt,nt,nt,nt
CCc1ccccc1Nc1nn2c(=O)c3ccc(C(=O)Nc4cc(C)cc(C)c4)cc3nc2s1,8.2µM*,?,8.2µM*,-21%,?,-26%
COC(=O)C1=C(c2cc3ccccc3o2)C[C@@H]2CC[C@H]1N2C(=O)N1CCOCC1,3.7µM*,-12%,nt,?,?,0%
CCCCOP(=O)(c1ccc(N(C)C)cc1)C(O)c1c(Cl)cccc1Cl (configuration not stated),?,-29%,?,-11%,i,-25%
C[C@]12C=CC(=O)C=C1CC[C@@H]1C2=CC[C@]2(C)[C@@H](C(=O)CN3CCN(c4cc(N5CCCC5)nc(N5CCCC5)n4)CC3)CC[C@@H]12,18µM*,-22%,13µM*,2%,?,25µM*
Cc1cc(OCC(=O)N2CCN(CCc3ccncc3)CC2)ccc1Cl,?,-2%,?,?,i,-26%
Cc1cccc(C2CC(=O)Oc3c2c(=O)oc2ccccc32)c1 (configuration not stated),-13%,5%,-3%,3%,i,-8%
COC(=O)C1=C(c2ccc(C(C)=O)cc2)C[C@@H]2CC[C@H]1N2C(=O)N1CCCCC1,21µM*,-6%,16µM*,-5%,i,4%
SMILES,DT40 TDP1 CPT,ATXN2 expr inh,TDP1 cell noCPT,TGFb inhibitor,ATXN viability,HepG2 tox
CCOC(=O)N1CCN(CC(O)COCCC23CC4CC(CC(C4)C2)C3)CC1 (configuration not stated),12µM*,1%,29µM*,2%,i,-9%
CCc1nc(SC)ncc1C(=O)Nc1ccc(Cl)cc1C(=O)c1ccccc1,-1%,19%,?,-24%,i,-9%
Cc1cccc(CN2CCc3nc(N4CCN(c5ccccn5)CC4)ncc3C2)c1,15µM*,nt,10µM*,0%,nt,-13%
CCN(CC)P(=O)(c1nccn1C)N(CC)CC,9%,nt,1%,-6%,i,12%
CC[C@]1(O)CC(O[C@@H]2CC(N(C)C)C(O)C(C)O2)c2c(cc3c(c2O)C(=O)c2c(O)ccc(O)c2C3=O)C1C(=O)OC (some centres not stated),1.5µM*,nt,1.3µM*,nt,nt,nt
Cc1ccc(OCCn2cccc2/C=C2/C(=O)NC(=O)N(Cc3ccco3)C2=O)cc1,-28%,17%,-15%,0%,i,-46%
C[C@@]12C(=O)N(Cc3ccco3)CC(=O)N1[C@H]1c3ccccc3OC[C@@H]1[C@@H]2c1ccccc1,?,0%,?,-2%,i,-10%
Cc1ccccc1CCNCc1cc2cccc(C)c2[nH]c1=O,16µM*,nt,16µM*,-6%,i,-39%
Cc1cccc(-n2nc(C)c3c2NC(=O)CSC3c2ccccc2Cl)c1 (configuration not stated),?,0%,21µM*,?,i,-16%
CNC(=O)O/N=C/C(C)(C)S(C)=O (configuration not stated),8%,nt,10%,-3%,nt,-5%
C=CCN1CCC2(C)c3cc(O)ccc3C[C@H]1[C@H]2C,1%,nt,-16%,nt,nt,nt
CN1CCN(c2ncnc3ccc(Br)cc23)CC1,26µM*,-34%,?,0%,i,-20%
COc1cc([C@@H]2c3cc4c(cc3[C@@H](O)[C@H]3COC(=O)[C@H]23)OCO4)cc(OC)c1O,0.1µM*,nt,0.11µM*,nt,?,nt
Oc1ccccc1-[n+]1c(-c2ccccc2)cc(-c2ccccc2)cc1-c1ccccc1,1.3µM*,?,2.3µM*,?,?,-40%
